Test results published in PubChem BioAssay (EPA / NIEHS).
The source made the active and inactive calls. How the source made its calls: active means hit-call score of the fitted dose curve at least 0.9, where 1 is the maximum; inactive means score below 0.9.

Tests used:
Conditions in all cases: primary human HUVEC with PBMC; actives raise or lower the signal
[1] = read-out: Macrophage colony-stimulating factor (MCSF), CSF1 (gene 1435); assay: BSK_LPS_MCSF: BioMAP Diversity Plus: LPS Assay for Macrophage colony-stimulating factor (MCSF) Biomarker Activity (AID 2283083)
In short: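 Bidirectional fit versus DMSO of ELISA-measured M-CSF in co-cultured human umbilical vein endothelial cells and PBMC, sampled 24 h after dosing.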

[2] = read-out: Tissue Factor, F3 (gene 2152); assay: BSK_LPS_TissueFactor: BioMAP Diversity Plus: LPS Assay for Tissue Factor Biomarker Activity (AID 2283084)
In short: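 Read-out: CD142 ELISA, 24 h. System: LPS-driven human endothelial/PBMC co-culture. Analysis: up- or down-signal fitted against DMSO.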

[3] = read-out: Tumor necrosis factor (Homo sapiens) (UniProt P01375); assay: BSK_LPS_TNFa: BioMAP Diversity Plus: LPS Assay for Tumour Necrosis Factor alpha (TNFa) Biomarker Activity (AID 2283085);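 on AC50: TNFa protein level quantified by ELISA in the co-culture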
In short: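 ELISA-based TNFa endpoint in a human endothelial–PBMC co-culture sampled 24 h post-exposure. Curves were fitted in both directions using DMSO as baseline of activity.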

[4] = read-out: Vascular cell adhesion molecule 1 (VCAM1), VCAM1 (gene 7412); assay: BSK_LPS_VCAM1: BioMAP Diversity Plus: LPS Assay for Vascular cell adhesion molecule 1 (VCAM1) Biomarker Activity (AID 2283086)
In short: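 Measured by ELISA: VCAM-1 in LPS-activated HUVEC/PBMC co-cultures 24 h after treatment. Values reflect bidirectional fitting with DMSO as baseline.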

[5] = read-out: CD38, CD38 (gene 952); assay: BSK_SAg_CD38: BioMAP Diversity Plus: SAg Assay for CD38 Biomarker Activity (AID 2283087)
In short: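 Measures CD38 on a human endothelial/PBMC co-culture driven by SEB and TSST-1, 24 h after compound exposure, using ELISA with fluorescence detection; DMSO defines baseline for bidirectional curve fitting.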

[6] = read-out: CD40, CD40 (gene 958); assay: BSK_SAg_CD40: BioMAP Diversity Plus: SAg Assay for CD40 Biomarker Activity (AID 2283088)
In short: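 Endpoint derived by fitting increases or decreases versus DMSO controls. CD40 is detected by fluorescence ELISA in a human vascular co-culture of endothelium and PBMC at 24 h.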

[7] = read-out: CD69, CD69 (gene 969); assay: BSK_SAg_CD69: BioMAP Diversity Plus: SAg Assay for CD69 Biomarker Activity (AID 2283089);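 on AC50: cell surface CD69 protein quantified by ELISA with fluorescence detection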
In short: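 Endothelial/PBMC co-culture; chemical added; 24 h incubation; CD69 ELISA with fluorescence detection; bidirectional fit vs DMSO.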

[8] = read-out: Monocyte Chemoattractant Protein-1 (MCP1), CCL2 (gene 6347); assay: BSK_SAg_MCP1: BioMAP Diversity Plus: SAg Assay for Monocyte Chemoattractant Protein-1 (MCP1) Biomarker Activity (AID 2283090)
In short: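 Values derive from bidirectional fitting of ELISA-measured MCP1 against DMSO controls. Readings were taken 24 h after dosing human vascular endothelial cells co-cultured with peripheral blood mononuclear cells under superantigen stimulation.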

[9] = read-out: Monokine induced gamma interferon (MIG), CXCL9 (gene 4283); assay: BSK_SAg_MIG: BioMAP Diversity Plus: SAg Assay for Monokine induced gamma interferon (MIG) Biomarker Activity (AID 2283092)
In short: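 Measures CXCL9 protein by ELISA in a human vascular primary-cell co-culture (umbilical vein endothelium with PBMC) 24 h after chemical addition. Activity is scored up or down from the DMSO control.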

[10] = read-out: E-selectin (Homo sapiens) (UniProt P16581); assay: BSK_SAg_Eselectin: BioMAP Diversity Plus: SAg Assay for Eselectin Biomarker Activity (AID 2283091)
In short: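 Endpoint values derive from bidirectional fitting relative to DMSO, using ELISA-measured E-selectin in a human vascular co-culture (umbilical vein endothelium plus PBMC) sampled 24 h after dosing.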

Measured: AC50

Chain of E-selectin (Homo sapiens) (P16581 whole entry, looked up): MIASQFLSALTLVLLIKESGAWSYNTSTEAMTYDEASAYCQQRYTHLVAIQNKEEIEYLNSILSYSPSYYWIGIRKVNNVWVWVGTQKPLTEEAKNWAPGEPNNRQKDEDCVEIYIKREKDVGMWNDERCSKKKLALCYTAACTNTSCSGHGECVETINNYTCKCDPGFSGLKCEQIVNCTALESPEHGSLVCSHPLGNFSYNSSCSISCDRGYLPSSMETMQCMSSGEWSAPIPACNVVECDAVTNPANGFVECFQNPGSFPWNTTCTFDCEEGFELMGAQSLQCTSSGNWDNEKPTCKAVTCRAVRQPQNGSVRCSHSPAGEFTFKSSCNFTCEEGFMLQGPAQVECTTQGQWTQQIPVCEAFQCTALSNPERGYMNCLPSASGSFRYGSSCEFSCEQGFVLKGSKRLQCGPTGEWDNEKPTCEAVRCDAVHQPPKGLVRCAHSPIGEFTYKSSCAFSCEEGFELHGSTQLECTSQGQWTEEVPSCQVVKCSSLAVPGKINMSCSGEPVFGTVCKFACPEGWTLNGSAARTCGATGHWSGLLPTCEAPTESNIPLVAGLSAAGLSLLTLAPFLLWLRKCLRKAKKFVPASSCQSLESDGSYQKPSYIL
Chain of Tumor necrosis factor (Homo sapiens) (P01375 whole entry, looked up): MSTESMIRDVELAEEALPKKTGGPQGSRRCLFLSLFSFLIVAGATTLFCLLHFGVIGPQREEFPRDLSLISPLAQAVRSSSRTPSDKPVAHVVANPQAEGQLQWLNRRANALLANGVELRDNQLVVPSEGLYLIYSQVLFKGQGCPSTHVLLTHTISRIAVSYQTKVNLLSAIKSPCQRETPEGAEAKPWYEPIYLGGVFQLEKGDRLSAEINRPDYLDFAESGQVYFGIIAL

CNCc1ccc(NC(=O)c2c[nH]c3c2C(=O)CCC3)cc1
inactive: [1] | [2] | [3] | [4] | [5] | [6] | [7] | [8] | [9]

COc1ccc2sc(C(=O)Nc3nnn[nH]3)c(OC(C)C)c2c1
active: [1] 14.1 µM | [2] 33.2 µM | [3] 28.9 µM | [4] 8.99 µM | [5] 16.2 µM | [6] 9.27 µM | [7] 19.9 µM | [8] 15.4 µM | [9] 27.8 µM

CC/C(=C\C(=N/O)C(N)=O)C(C)[N+](=O)[O-] (stereo not drawn)
inactive: [1] | [2] | [3] | [4] | [5] | [6] | [7] | [8]

COC(=O)c1ccccc1O
inactive: [1] | [2] | [3] | [4] | [5] | [6] | [8]

CC(C)CCO
inactive: [1] | [2] | [3] | [4] | [5] | [6] | [7] | [8]

O=C(O)c1cc(N=Nc2ccc(S(=O)(=O)Nc3ccccn3)cc2)ccc1O
inactive: [1] | [2] | [3] | [4] | [5] | [6] | [7] | [8] | [9]

CN(C)c1ccc(Cc2ccc(N(C)C)cc2)cc1
inactive: [1] | [2] | [3] | [4] | [5] | [6] | [7] | [8] | [10] | [9]

CCCN(C1CCN(C(=O)C2CCNCC2)CC1)[C@@H]1CCc2ccc(OC)cc2C1
inactive: [1] | [2] | [3] | [4] | [5] | [6] | [7] | [8] | [10] | [9]

CCCCC(CC)COC(=O)c1ccc(C(=O)OCC(CC)CCCC)cc1 (stereo not drawn)
inactive: [1] | [2] | [3] | [4] | [5] | [6] | [7] | [8]

CCOc1cccc(-n2cc(C(=O)N3CCN(c4cc(C(=O)O)c5ccccc5c4)CC3)nc2-c2ccc(C)cc2)c1
active: [1] 23.2 µM | [2] 19.2 µM | [3] 20.9 µM | [4] 14.2 µM | [5] 28.2 µM | [6] 13.6 µM | [7] 21.7 µM | [8] 28.3 µM | [10] 19.2 µM | [9] 35.4 µM

COCCOc1cc2cc(C(=O)NC3CCN(C(C)C)CC3)n(CC(=O)Nc3ccc(Cl)cn3)c2cn1
inactive: [1] | [2] | [3] | [4] | [5] | [6] | [7] | [8] | [10]

CC(C)=CCC/C(C)=C/CO
inactive: [1] | [2] | [3] | [4] | [5] | [6] | [7] | [8] | [10] | [9]

CC(C)c1cccc(C(C)C)c1N1C(=O)c2ccc(O)cc2C1=O
active: [1] 9.36 µM | [4] 10.1 µM | [5] 13.6 µM | [6] 18.9 µM | [7] 19.1 µM | [8] 37.1 µM
inactive: [2] | [3]

CCc1cc(SCc2sc(-c3ccc(C(F)(F)F)cc3)nc2CN2CCN(c3ccc(OC)cc3)CC2)ccc1OCC(=O)O
active: [1] 13.3 µM | [2] 30.2 µM | [3] 38.1 µM | [4] 24.7 µM | [5] 10.3 µM | [6] 11.7 µM | [7] 15.1 µM | [8] 11.4 µM

C=CC(=C)CCC=C(C)C
inactive: [1] | [2] | [3] | [4] | [5] | [6] | [7] | [8] | [10]

O=C(O)CCN(C1(C(=O)NO)CCCC1)S(=O)(=O)c1ccc(Oc2ccc(F)cc2)cc1
inactive: [1] | [2] | [3] | [4] | [5] | [6] | [7] | [8] | [10]

Cc1[nH]cnc1C[C@H]1CCc2c(C)c3ccccc3n2C1=O
inactive: [2]
active: [1] 29.2 µM | [3] 25.7 µM | [4] 32.9 µM | [5] 31.2 µM | [6] 29.8 µM | [7] 27.4 µM | [8] 27.8 µM | [10] 30.8 µM | [9] 31.9 µM

CCCCCCCCCCCCc1ccccc1
inactive: [1] | [2] | [3] | [4] | [5] | [7] | [8] | [10] | [9]
active: [6] 31.8 µM

On1ccccc1=S
active: [4] 19.8 µM | [5] 12.2 µM | [6] 27.8 µM | [7] 12.2 µM | [8] 13 µM | [10] 8.16 µM
inactive: [1] | [2] | [3]

O=C1CCCCCN1
inactive: [1] | [2] | [3] | [4] | [5] | [6] | [7] | [8]
